SMILES strings stand for the structures. This is part of a sample that, as a whole, favours compounds with a hit. Of some 83,000 tested, about 20% had one in any assay.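 Interpretation: 100, growth as untreated; towards 0, rising growth inhibition; 0, no net growth; 0 to -100, cell death. Compounds scoring below 10 were considered active.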 Unmarked numbers belong to inactive results. Activity calls are given as the source filed them.

Test systems include SK-MEL-2 melanoma; EKVX NSCLC; SN12C renal; UO-31 renal; TK-10 renal; ACHN renal; CAKI-1 renal; CCRF-CEM leukemia; MOLT-4 leukemia; SR leukemia; RPMI-8226 leukemia; OVCAR-8 ovarian; OVCAR-5 ovarian; OVCAR-4 ovarian; SK-OV-3 ovarian; IGROV1 ovarian; OVCAR-3 ovarian; HS 578T breast; NCI/ADR-RES ovarian; A498 renal.
Common to all, as to experiment: NCI-60 one-dose screen, 48 h (100 = growth as untreated, 0 = no growth, -100 = all killed)
Common to all, as to conditions: 10 µM unless noted

Regarding `COc1cc(C2CC(=O)Nc3n[nH]c(-c4ccccc4)c32)cc(OC)c1OC` (stereo not drawn), the growth was 59.8% with SK-MEL-2 melanoma; 78.2% in the assay with EKVX NSCLC; 84.2% in the assay with SN12C renal; 87.1% in the assay on UO-31 renal; 97.7% in the assay on TK-10 renal; 104% in the assay with ACHN renal. Also, the growth was 92% in the assay on CAKI-1 renal; 70.2% in the assay on CCRF-CEM leukemia; 54% in the assay with MOLT-4 leukemia; 31.8% with SR leukemia; 90.6% in the assay with RPMI-8226 leukemia; 80.1% in the assay on OVCAR-8 ovarian. Also, the growth in the assay with OVCAR-5 ovarian was 91.3%; in the assay with OVCAR-4 ovarian, 88.4%; in the assay with SK-OV-3 ovarian, 85.5%; in the assay on IGROV1 ovarian, 71.4%; with OVCAR-3 ovarian it was 36%; with HS 578T breast, 74.8%. Further, the growth with NCI/ADR-RES ovarian is 104%.
As for `CCCN1CCN(c2ccc3nc(-c4ccc5nc(-c6cc(OC)c(OC)c(OC)c6)[nH]c5c4)[nH]c3c2)CC1`, the growth in the assay on SK-MEL-2 melanoma is 70.9%; with EKVX NSCLC, 109%; in the assay on SN12C renal it was 85.4%; in the assay with UO-31 renal, 86.5%; in the assay with TK-10 renal, 125%; in the assay with ACHN renal it was 96.4%. For the same compound, the growth in the assay with CAKI-1 renal is 105%; in the assay with CCRF-CEM leukemia it was 41.2%; in the assay on MOLT-4 leukemia, 62.6%; with SR leukemia, 34.6%; in the assay on RPMI-8226 leukemia, 95.3%; in the assay on OVCAR-8 ovarian, 75.5%. In addition, the growth in the assay on OVCAR-5 ovarian was 116%; in the assay with OVCAR-4 ovarian, 89.9%; with IGROV1 ovarian it was 101%; with OVCAR-3 ovarian, 76.9%; with HS 578T breast, 54.1%; in the assay on NCI/ADR-RES ovarian, 100%.
Turning to `CC(C)OC(=O)OCOP(=O)(OCOC(=O)OC(C)C)C1CCCN(O)C1=O` (stereo not drawn), the growth with SK-MEL-2 melanoma was 28.5%; with EKVX NSCLC, 47.8%; in the assay on SN12C renal, 5.75% (active); in the assay on UO-31 renal, 9.98% (active); in the assay on TK-10 renal, 2.39% (active); in the assay on ACHN renal, 26.9%. Further, the growth is 25.1% in the assay with CAKI-1 renal; 1.16% (active) in the assay on A498 renal; 22.5% in the assay on MOLT-4 leukemia; 11.8% in the assay with RPMI-8226 leukemia; 2.91% (active) with OVCAR-8 ovarian; 73.4% with OVCAR-5 ovarian. In addition, the growth with OVCAR-4 ovarian is 36%; with SK-OV-3 ovarian, 5.92% (active); with IGROV1 ovarian, 9.36% (active); in the assay on OVCAR-3 ovarian, 33.5%; in the assay with HS 578T breast it was 7.77% (active); with NCI/ADR-RES ovarian it was 39.2%.
As to `CC[C@]1(O)C[C@H]2CN(CCc3c([nH]c4ccccc34)[C@@](C(=O)OC)(c3cc4c(cc3OC)N(C=O)[C@H]3[C@@](O)(C(=O)OC)[C@H](OC(C)=O)[C@]5(CC)C=CCN6CC[C@]43[C@@H]65)C2)C1`, the growth in the assay with SK-MEL-2 melanoma was 58%; in the assay on EKVX NSCLC, 27.1%; in the assay with SN12C renal, 39.9%; with UO-31 renal, 28.6%; with TK-10 renal, 60.8%; in the assay on ACHN renal, 36.3%. The growth was 26.5% in the assay on CAKI-1 renal; 5.75% (active) with CCRF-CEM leukemia; 5.04% (active) in the assay on MOLT-4 leukemia; 9.82% (active) in the assay on SR leukemia; -5.85% (active) in the assay on RPMI-8226 leukemia; -47.6% (active) in the assay on OVCAR-5 ovarian. Also, the growth was 49.2% in the assay with OVCAR-4 ovarian; -7.88% (active) with SK-OV-3 ovarian; 4.04% (active) with IGROV1 ovarian; -41.4% (active) with OVCAR-3 ovarian; -62.6% (active) in the assay on NCI/ADR-RES ovarian.
Take `COc1ccc(C(=O)/C=C/C23c4ccccc4C(c4ccccc42)C2C(=O)NC(=O)C23)cc1` (stereo not drawn): the growth with SK-MEL-2 melanoma is 103%; with EKVX NSCLC it was 87.5%; in the assay on SN12C renal, 86.9%; in the assay on UO-31 renal, 72.6%; with TK-10 renal it was 114%; in the assay with ACHN renal, 95.4%. Further, the growth is 90.7% in the assay with CAKI-1 renal; 89.8% in the assay on CCRF-CEM leukemia; 87.3% in the assay with MOLT-4 leukemia; 75.5% in the assay with SR leukemia; 88.3% in the assay on OVCAR-8 ovarian; 91.4% in the assay on OVCAR-5 ovarian. Further, the growth in the assay on OVCAR-4 ovarian is 88.5%; with IGROV1 ovarian, 98.8%; in the assay with OVCAR-3 ovarian, 95.9%; with HS 578T breast, 77.6%; in the assay on NCI/ADR-RES ovarian, 90.1%.
Regarding `O=C1NC(=S)S/C1=C\N1N=C(c2ccc(Cl)cc2)CC1c1ccc(F)cc1` (stereo not drawn), the growth in the assay with SK-MEL-2 melanoma is 95.5%; in the assay with EKVX NSCLC it was 76%; in the assay with SN12C renal, 96.5%; in the assay with UO-31 renal, 60.1%; in the assay on TK-10 renal, 101%; in the assay with ACHN renal, 87.2%. Besides, the growth in the assay on CAKI-1 renal is 85.4%; in the assay on CCRF-CEM leukemia it was 65.5%; in the assay with MOLT-4 leukemia it was 45.1%; in the assay with SR leukemia, 46.9%; with RPMI-8226 leukemia, 69.7%; in the assay on OVCAR-8 ovarian, 81.3%. The growth in the assay with OVCAR-5 ovarian was 94.7%; with OVCAR-4 ovarian, 91.4%; with IGROV1 ovarian it was 96.2%; in the assay with OVCAR-3 ovarian, 86.4%; in the assay on HS 578T breast, 84.8%; in the assay with NCI/ADR-RES ovarian it was 87%.
On to `CCCN1CCN(c2ccc3nc(-c4ccc5nc(-c6ccc(OCC)c(OCC)c6)[nH]c5c4)[nH]c3c2)CC1`, for which the growth is -73.9% (active) in the assay on SK-MEL-2 melanoma; -3.15% (active) in the assay on EKVX NSCLC; -37.5% (active) in the assay with SN12C renal; 47.2% in the assay with UO-31 renal; -0.902% (active) in the assay with TK-10 renal; -28.9% (active) with ACHN renal. Also, the growth with CAKI-1 renal was -18.9% (active); in the assay with CCRF-CEM leukemia it was 5.88% (active); in the assay with MOLT-4 leukemia, 3.28% (active); in the assay with SR leukemia, 20.9%; in the assay on RPMI-8226 leukemia, -18.9% (active); in the assay on OVCAR-8 ovarian, -11% (active). Further, the growth in the assay on OVCAR-5 ovarian is -15.2% (active); with OVCAR-4 ovarian it was -59.9% (active); in the assay on IGROV1 ovarian it was -13.2% (active); in the assay with OVCAR-3 ovarian, -63.7% (active); in the assay with HS 578T breast, -37.2% (active); in the assay with NCI/ADR-RES ovarian, 79.4%.
In the case of `CCCCN1CCN(c2ccc3nc(-c4ccc5nc(-c6cc(OC)c(OC)c(OC)c6)[nH]c5c4)[nH]c3c2)CC1`, the growth was 83.8% in the assay with SK-MEL-2 melanoma; 106% in the assay on EKVX NSCLC; 80.2% in the assay on SN12C renal; 79.8% in the assay with UO-31 renal; 131% in the assay with TK-10 renal; 86.8% with ACHN renal. Further, the growth was 87.9% in the assay on CAKI-1 renal; 25.1% in the assay on CCRF-CEM leukemia; 47% in the assay on MOLT-4 leukemia; 10.7% in the assay on SR leukemia; 55.9% in the assay with RPMI-8226 leukemia; 56.2% in the assay with OVCAR-8 ovarian. In addition, the growth is 117% with OVCAR-5 ovarian; 84.4% in the assay with OVCAR-4 ovarian; 94.2% in the assay with IGROV1 ovarian; 67% in the assay on OVCAR-3 ovarian; 45% in the assay with HS 578T breast; 102% with NCI/ADR-RES ovarian.
